PI5P4Ka inh = inhibitors of human PI5P4K alpha; PI5P4Kalpha enzyme, ADP-Glo luminescence, 60 min; hits give low values; P48426; 1.2% of 330,000 active; max response, %; active = max response of -50% or lower; inconclusive = between -30% and -50%; inactive = -30% or higher; also: value at the top dose of about 77 µM; % is scaled to controls: 0 for no effect and ±100 for the full control effect
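Controls without substrate or without enzyme flank wells where PI5P4Kalpha converts substrate using 5 microM ATP (final). Incubation lasts 60 minutes at room temperature; ADP formed is read by ADP-Glo luminescence.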
PLK1 PBD block = blocks phosphopeptide binding to human PLK1 polo-box domain; 2.8% of 360,000 active; Plk1 PBD binding of FITC phosphopeptide, fluorescence polarization; Potency, µM, for inactives: max response, negative = inhibition, actives largely listed as inhibitors; also: potency is read from the fitted curve at half-maximal effect; series mostly up to about 57 µM; % is scaled to controls: 0 for no effect and ±100 for the full control effect; nearly all actives have a fitted effect of over 65% in size
VDR inhibitor = inhibitors of human vitamin D receptor; VDR-SRC2-3 peptide fluorescence polarization, 2 h; Potency, µM, for inactives: max response, negative = inhibition, actives largely listed as inhibitors; 0.93% of 400,000 active; also: potency is read from the fitted curve at half-maximal effect; % is scaled to controls: 0 for no effect and ±100 for the full control effect
Target sequence (P11473 whole entry, looked up): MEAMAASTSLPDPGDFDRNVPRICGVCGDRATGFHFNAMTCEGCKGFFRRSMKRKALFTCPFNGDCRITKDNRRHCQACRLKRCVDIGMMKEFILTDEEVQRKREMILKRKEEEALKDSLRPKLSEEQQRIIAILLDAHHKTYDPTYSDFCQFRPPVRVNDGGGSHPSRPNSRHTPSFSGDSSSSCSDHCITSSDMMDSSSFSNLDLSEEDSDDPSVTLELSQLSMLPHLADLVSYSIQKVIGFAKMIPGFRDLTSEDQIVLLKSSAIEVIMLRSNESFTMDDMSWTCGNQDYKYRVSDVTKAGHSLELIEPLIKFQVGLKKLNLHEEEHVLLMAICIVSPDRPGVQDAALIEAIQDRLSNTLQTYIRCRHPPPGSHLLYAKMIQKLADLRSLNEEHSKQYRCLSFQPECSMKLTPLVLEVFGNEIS
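The screen uses fluorescence polarization to detect compounds that interfere with recruitment of the SRC2-3 coactivator peptide to VDR; plates are read after 2 h at room temperature.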
Rango complex inh = inhibitors of Rango-importin beta complex formation; 0.031% of 340,000 active; Potency, µM (top dose mostly 92.2 µM), without a hit: at the highest dose inhibition of complex formation; AID 540263; Q14974; Rango CFP/YFP FRET sensor + importin beta, 45 min; calls by dose curve;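 also: potency is read from the fitted curve at half-maximal effect; 0% = DMSO wells and 100% = buffer wells lacking importin beta; nearly all actives have a fitted effect of over 15% in size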
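FRET biosensor (snurportin 1 IBB flanked by EYFP and cerulean), 50 nM, with compound 5 min, then 0.125 microM importin beta in PBS, 1 mM DTT, 0.02% Tween-20, 0.1% BSA. CFP/YFP ratio read after 45 min at room temperature; pre-read flags interference.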
Rango release inh = inhibition of RanGTP-driven Rango-importin beta dissociation | O95149+P62826 | Biochemical FRET Rango-importin beta, RanGTP-induced dissociation | Potency, µM (doses to about 46.1 µM), inactives show at the top dose activity change, negative = inhibition | 0.071% of 340,000 active | AID 540253; calls by dose curve; also: potency is read from the fitted curve at half-maximal effect; % of control where 0% means no effect; nearly all actives have a fitted effect of over 45% in size
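FRET read at 45 min, room temperature: inhibitors block the CFP/YFP signal rise when RanGTP (0.6 uM Ran, 2 mM GTP, 0.2 uM RCC1) frees Rango (0.1 uM) from importin beta (0.25 uM). Pre-read after 5 min compound exposure flags interference.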
KAT2A inh = inhibitors of human GCN5L2 histone acetyltransferase | AID 504327 | Potency, µM (highest dose often 58.9 µM), for inactives: top-dose activity change, negative = inhibition, usual class: inhibitors | Q92830 | GCN5L2 HAT assay, ThioGlo1 CoA-SH fluorescence | 0.21% of 390,000 active; also: potency is read from the fitted curve at half-maximal effect; % is scaled to controls: 0 for no effect and ±100 for the full control effect
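Fluorescence readout, Ex340nm/Em540nm: ThioGlo1 (50uM final) reacts with free CoA thiol released as 20nM GCN5L2 acetylates H3(1-25) peptide (75uM) using acetyl-CoA (70uM). Compound and enzyme sat 15 min beforehand; 20 min room-temperature reaction.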
Starred values were filed as active, the others as inactive; ? = inconclusive; / = not tested or not shown. Only some compounds are listed: those with a hit (about 3.6% of all), similar ones and a draw of the others. Unless noted, calls follow the shape of the dose curve; as a rule, active = well fitted curve in the direction sought with a large enough effect; inconclusive = small, poorly fitted or top-dose-only effect, or another doubt; inactive = no such curve, though single readings can be large; an effect the other way counts as inactive or inconclusive.

SMILES	PI5P4Ka inh	PLK1 PBD block	VDR inhibitor	Rango complex inh	Rango release inh	KAT2A inh
Cn1cccc1/C=N/NC(=O)c1ccccn1	-12	24µM*	?	-1%	5%	-15%
COc1cc(NC(=O)C2=CC(c3ccc(F)cc3)=NS(=O)(=O)N2C)cc(OC)c1OC	/	/	9%	/	/	-4%
Cc1ccc(N2C(=O)c3oc4cc(C)c(C)cc4c(=O)c3C2c2cccc(O)c2)nc1 (stereo not drawn)	/	/	4%	/	/	0%
O=C(NCC(=O)N1CCCCCC1)c1ccc(Cl)cc1	-19	6.7µM*	?	0%	-12%	-11%
Cc1ccc(C(=O)Nc2ccc(S(=O)(=O)Nc3cnc4ccccc4n3)cc2)cc1	-19	-12%	1%	0%	-2%	-7%
Cc1ccc(C)c(Cn2c(=O)n(CCCC(=O)NCc3ccc4c(c3)OCO4)c(=O)c3sccc32)c1	/	/	-9%	/	/	-6%
Cc1noc(NS(=O)(=O)c2ccc(NC(=O)c3ccc(Br)cc3)cc2)c1C	/	/	-10%	/	/	-7%
COc1ccc(N2CCN(C(=O)CS(=O)(=O)c3cccc4nsnc34)CC2)cc1	/	/	-4%	/	/	-12%
CC(C)Cn1cc(NC(=O)NCc2cccc(Cl)c2)c2ccccc2c1=O	/	/	6%	/	/	-8%
Cc1cc(C)n2c(SCC(=O)N(CCC#N)c3ccc4c(c3)OCCO4)nnc2n1	-61*	?	/	/	/	/
O=C(c1ccco1)N1CCN(C(=O)c2cc(-c3ccccn3)nc3ccc(Cl)cc23)CC1	-59*	?	-23%	0%	-15%	-16%
C=C(C)C(=O)/C=C/c1ccc(C(F)(F)F)cc1	/	/	3%	/	/	/
CC1=NOC(=O)/C1=C\c1ccc2c(c1)OCO2	-5	2.4µM*	89µM*	0%	1%	-16%
CC(Sc1nnc(-c2ccco2)n1N)C(=O)NC1CCCCC1C (stereo not drawn)	8	-4%	15%	-1%	23%	0%
Cc1ccc(C(=O)CCS(=O)(=O)c2ccc(F)cc2)cc1	2	9.5µM*	25µM*	4%	-7%	0%
CCCn1c(Nc2nc3ccccc3n2C)nc2ccccc21	24	0%	2%	-1%	-1%	-16%
CC(C)C[C@@H](CNCC(=O)[C@H](CC(C)C)NC(=O)c1[nH]cnc1C(=O)N[C@@H](C)CN)NC(=O)c1nc[nH]c1C(=O)N[C@@H](CC(=O)O)C(=O)O	?	?	?	-2%	12%	/
CC(=O)Oc1ccccc1/C=C/c1nc2ccccc2c(=O)o1	-26	-12%	-5%	1%	-7%	21%
Cc1ccc(S(=O)(=O)N(C)C)cc1NC(=O)COC(=O)Cc1ccc(Br)cc1	-22	19µM*	?	0%	-5%	-3%
COCCn1c(SCC(=O)NNC(=O)Cc2ccccc2)nc2ccccc2c1=O	-4	-16%	-3%	1%	21%	-1%
Cc1cccc(CNC(=O)C(=O)Nc2ccccc2C)c1	/	/	1%	/	/	1%
O=C(/C=C/c1ccccc1)NCCSCc1ccccc1	-14	30µM*	?	7%	8%	-4%
COc1cccc(/C=C2/CCC(CN(C)C)C2=O)c1 (stereo not drawn)	-15	3.4µM*	40µM*	-1%	-7%	/
FC(F)(F)c1cnc(-c2cnc(-c3cccnc3)nc2)c(Cl)c1	-5	24µM*	?	0%	3%	-4%
Cc1cccc(NC(=O)CSc2nc3ccccc3c3nc(CCn4cncc4C)nn23)c1	/	/	17%	/	/	-2%
SMILES	PI5P4Ka inh	PLK1 PBD block	VDR inhibitor	Rango complex inh	Rango release inh	KAT2A inh
Cn1c(=O)n(C)c2cc(/C=N/NC(=O)c3ccc(Cl)cc3)ccc21	-9	30µM*	?	0%	-22%	-27%
CC1=NOC(=O)/C1=C/c1ccc2c(c1)OCO2	-15	?	32µM*	-2%	-3%	-8%
NNc1nc2ccccc2nc1C(F)(F)F	-4	19µM*	-28%	-4%	?	-13%
Nc1cc(N)nc(SCCN2CCCCC2)n1	7	-7%	1%	0%	-6%	0%
CC(C)(C)NC(=O)C(C1CC1)n1c(=O)c(-c2ccco2)nc2ccccc21 (stereo not drawn)	-63*	-23%	/	/	/	/
COc1cc(/C=C2\C(=O)NN(c3ccccc3)C2=O)cc([N+](=O)[O-])c1O	-70*	?	-30%	2%	2%	-14%
CC(C)n1c(O)c(N=NC(=O)c2ccccc2NS(=O)(=O)c2cccs2)c2ccccc21	-28	17µM*	-29%	0%	-12%	41%
Clc1cccc(-c2ccc(/C=N/n3cnnc3)o2)c1	/	-4%	-16%	5%	-11%	-11%
CC(O)CCC(=O)NCCNC(=O)CCC(C)O (stereo not drawn)	1	11µM*	?	-1%	4%	-2%
COc1cc(-c2cc(OC)c3c(C)oc(C)c3c(=O)c2)ccc1OC(=O)c1cccc(Cl)c1	/	/	8%	/	/	-15%
COc1cccc(-c2cnc3c(NC=O)cc(-c4ccc(O)c(OC)c4)cn23)c1	-65*	-26%	/	/	/	/
Nc1ccc2nc(CCc3ccccc3)[nH]c2c1	-14	6%	-6%	-3%	-26%	-1%
COc1ccccc1CNC(=O)CN1C(=O)COc2ccc(S(=O)(=O)Nc3ccccc3)cc21	/	/	17%	/	/	-7%
CCC(=O)CC	/	/	?	/	/	-5%
CC(=O)Nc1cccc(/C(C)=N/NC(=O)c2ccc(NS(=O)(=O)c3cccs3)cc2)c1	-55*	-14%	23%	5%	16%	0%
CCCCC1=CC2=CC(=O)C(C)(OC(=O)CC)C(=O)C2=CN1Cc1ccc(OC)cc1 (stereo not drawn)	-3	-27%	-9%	?	8.2µM*	3%
O=C1c2ccc(Oc3cccc([N+](=O)[O-])c3)cc2C(=O)N1c1ccccn1	-11	11µM*	?	1%	1%	-4%
O=C(N/N=C/C=C/c1ccco1)/C(=C/c1ccccc1)NC(=O)c1ccccc1	-57*	30µM*	?	-5%	-20%	28%
O=C(O)CSc1nnc(-c2ccccc2)c(-c2ccccc2)n1	-27	9.5µM*	?	3%	-3%	3%
CC(C)OCCCNC(=O)c1cc(S(=O)(=O)N2CCc3ccccc32)cn1C	1	0%	-13%	4%	10%	0.79µM*
S=c1[nH]nc(-c2cccc(Cl)c2)n1Cc1ccccc1	-6	-10%	-8%	0%	-1%	-4%
CCOc1ccc(C(=O)c2cn(CC(=O)Nc3cc(OC)cc(OC)c3)c3ccc(F)cc3c2=O)cc1	/	/	-9%	/	/	-13%
CCSc1nnc2ccc(-c3ccc(OC)c(OC)c3)nn12	-10	21µM*	?	-1%	5%	-13%
COc1ccc(NC(=O)c2cc(-c3ccco3)nc3ccccc23)cc1	?	-9%	10%	0%	-7%	/
O=C(/C=C/c1ccccc1O)c1ccc(Cl)cc1	3	-26%	35µM*	-1%	-3%	-10%
O=C(Nc1ccc2c(c1)OCO2)C1Cc2ccccc2CN1S(=O)(=O)c1cccs1 (stereo not drawn)	-72*	-10%	-7%	0%	5%	-8%
